Among all 310,000 compounds or so, about 14,000 (4.5%) showed an effect of 50% or more. Effects have a minus sign here. Many of the other results were omitted from the sample, so strong results are more common in it than they were.
target: human ether-à-go-go-related gene (hERG) potassium channel (human, UniProt Q12809); assay: primary screen, population patch clamp on CHO cells stably expressing hERG; higher = less effect of the substance
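Also: peak tail current of the secondary pulse compared with the same well before compound.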

human ether-à-go-go-related gene (hERG) potassium channel, sequence (Q12809 whole entry, looked up): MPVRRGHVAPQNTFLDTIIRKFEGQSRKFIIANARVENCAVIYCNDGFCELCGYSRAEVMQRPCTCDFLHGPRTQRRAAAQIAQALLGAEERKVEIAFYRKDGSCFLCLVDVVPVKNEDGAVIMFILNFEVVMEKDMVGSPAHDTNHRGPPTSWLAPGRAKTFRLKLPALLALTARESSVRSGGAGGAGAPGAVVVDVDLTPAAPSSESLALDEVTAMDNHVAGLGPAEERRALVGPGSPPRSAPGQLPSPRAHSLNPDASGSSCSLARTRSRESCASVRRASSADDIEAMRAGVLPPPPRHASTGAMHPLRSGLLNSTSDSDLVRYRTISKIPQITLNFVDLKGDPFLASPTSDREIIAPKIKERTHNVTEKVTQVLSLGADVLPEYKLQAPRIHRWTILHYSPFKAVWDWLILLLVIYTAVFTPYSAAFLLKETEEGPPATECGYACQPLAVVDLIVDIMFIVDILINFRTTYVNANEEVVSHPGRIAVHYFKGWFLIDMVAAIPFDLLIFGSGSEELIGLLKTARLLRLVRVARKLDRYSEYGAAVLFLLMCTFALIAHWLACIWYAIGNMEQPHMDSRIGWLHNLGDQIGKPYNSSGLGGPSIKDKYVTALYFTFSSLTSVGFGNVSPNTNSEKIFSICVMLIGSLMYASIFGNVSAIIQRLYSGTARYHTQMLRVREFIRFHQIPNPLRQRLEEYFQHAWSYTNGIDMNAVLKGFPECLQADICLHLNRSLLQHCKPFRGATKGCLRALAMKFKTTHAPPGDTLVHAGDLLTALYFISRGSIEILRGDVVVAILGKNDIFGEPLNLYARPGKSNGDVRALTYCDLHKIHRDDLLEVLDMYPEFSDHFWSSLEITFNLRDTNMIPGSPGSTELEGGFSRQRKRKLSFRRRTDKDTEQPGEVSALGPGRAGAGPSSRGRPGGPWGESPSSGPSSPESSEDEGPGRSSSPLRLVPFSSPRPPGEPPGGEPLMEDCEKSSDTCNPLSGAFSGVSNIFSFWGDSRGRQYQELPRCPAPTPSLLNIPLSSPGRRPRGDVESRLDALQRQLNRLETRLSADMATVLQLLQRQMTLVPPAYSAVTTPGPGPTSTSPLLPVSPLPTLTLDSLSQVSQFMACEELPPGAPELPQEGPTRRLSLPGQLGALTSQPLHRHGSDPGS

| SMILES | hERG current change (%, negative = inhibition) at 10uM |
| --- | --- |
| CCCCOc1cc(C(=O)OCCN(CC)CC)ccc1N | -60.6% |
| Cc1c2cnn(CC(=O)NCCCN3CC(C)CC(C)C3)c(=O)c2c(C)n1Cc1ccccc1Cl (stereo not drawn) | -36.7% |
| O=S(=O)(NCC(c1cccnc1)N1CCN(Cc2ccccc2)CC1)c1ccccc1 (stereo not drawn) | -68.9% |
| COc1ccc2nc(N3CCOCC3)cc(C)c2c1 | -0.452% |
| CCNc1ccc(C(=O)O)cc1N | 9.77% |
| O=C(CN1CCN(C(=O)COc2cccc(F)c2)CC1)Nc1ccc(Cl)c(C(F)(F)F)c1 | -60.6% |
| CSc1nsc(SC)c1NC(=O)N1CCCC1 | -13.1% |
| COCCCNc1nc2c(c(=O)[nH]c(=O)n2C)n1CC(O)COc1cccc(C)c1 (stereo not drawn) | -2.66% |
| C#Cc1ccc(C(=O)NCc2ccc(N3CCCC3=O)cc2)cc1 | 20.2% |
| CCc1cc(=O)oc2c(C)c(OCC(=O)NCCN3CCOCC3)ccc12 | -0.348% |
| N#CCC(=O)Nc1ncn(Cc2ccccc2Cl)n1 | 15.4% |
| CCCCN=C(NNc1ccc(Br)cc1)C(=O)OCC | 3.69% |
| CCOc1ccccc1-c1cc(C(=O)N/N=C/c2cccnc2)c2ccccc2n1 | -6.35% |
| NC(=O)CNC(=O)C1CCN(S(=O)(=O)c2ccc(-n3cnnn3)cc2)CC1 | -41.4% |
| Cc1ccc(NS(=O)(=O)c2ccc(Br)s2)nc1 | 23.4% |
| Cc1ccc(C)c(-n2cc(CNC(C)Cn3cncn3)c(-c3ccccc3)n2)c1 (stereo not drawn) | -45.6% |
| Cc1nn(-c2ccc(F)cc2)c(C)c1CN1CCN(Cc2ccccc2)C(CCO)C1 (stereo not drawn) | -44.2% |
| N#CCC(=O)N1CCN(Cc2ccc3c(c2)OCO3)CC1 | 16.3% |
| COc1cccc(C(=O)NC(=S)Nc2ccc3[nH]c(=O)[nH]c3c2)c1 | -70.3% |
| CCN(CC)CCOC(=O)c1ccc(NC(=O)c2ccc(Cl)c(S(=O)(=O)N3CCCCCC3)c2)cc1.Cl | 13.7% |
| Cc1ccc(-c2csc(N3CCN(CCCn4c(-c5ccncc5)nc5ccccc54)CC3)n2)cc1 | -32.4% |
| CCc1ccccc1NC(=O)c1ccc(NS(C)(=O)=O)cc1 | -42.1% |
| Cc1cnc(NC(=O)CSC(=S)N2CCOCC2)s1 | 15.4% |
| N/C(=N\OC(=O)C12CC3CC(CC(C3)C1)C2)c1ccccc1 | -11.1% |
| Cc1cccc(C2C3=C(CCCC3=O)N=C3c4ccccc4C(=O)C32)c1 (stereo not drawn) | -0.327% |
| O=C(CSc1nc(-c2ccccc2)nn1C(=O)c1ccccc1)Nc1cccc([N+](=O)[O-])c1 | 2.83% |

| SMILES | hERG current change (%, negative = inhibition) at 10uM |
| --- | --- |
| COc1ccccc1OCCNCC(O)COc1cccc2[nH]c3ccccc3c12 (stereo not drawn) | -65.6% |
| Cc1nn(Cc2ccc(Cl)cc2)c(C)c1NC(=O)Cn1nc([N+](=O)[O-])c(Cl)c1C | 2.42% |
| O=C(O)CC[N+](=O)[O-] | 15.3% |
| COc1ccc(CN(C)C(=S)Nc2ccc(OC(F)F)cc2)cc1 | -58.9% |
| O=C(C1CCCN1S(=O)(=O)c1cccc2nsnc12)N1CCN(c2ccc(F)cc2)CC1 (stereo not drawn) | -69.3% |
| COc1cc2c(cc1OC)C(c1cccs1)N(C(=O)c1cccc(S(=O)(=O)N(C)C)c1)CC2 (stereo not drawn) | -70.7% |
| Cc1ccc(NC(=O)CN(C)C(=S)NC2CC2)cc1 | 16.4% |
| Cc1cc(NC(=O)CCN2CCN(CCO)CC2)ccc1Br.Cl | -4.69% |
| O=C(/C=C/c1ccccc1)NCCN1CCOCC1 | 20.6% |
| COc1cccc(/C=C/C(=O)OCC(=O)Nc2ccc(Cl)cn2)c1 | 28.1% |
| COc1ccc2cc(CN(Cc3cccs3)Cc3nnnn3Cc3ccccc3)c(=O)[nH]c2c1 | -11.3% |
| CCOC(=O)c1c(NC(=O)C2CCCCC2)sc2c1CCN(C(C)C)C2.Cl | -81.6% |
| CCOc1ccc(N2C(=O)CN=C2Nc2ccccc2Cl)cc1 | -2.73% |
| CC1CCN(S(=O)(=O)c2ccc3c(c2)NC(=O)CS3)CC1 | -52.2% |
| CSc1ccc(C(=O)C2CCCN(C(=O)CCCn3cncn3)C2)cc1 (stereo not drawn) | -40.5% |
| COc1cc(CN2CCCC(C(=O)N3CCc4ccccc4C3)C2)cc(OC)c1OC (stereo not drawn) | -62% |
| COc1ccc(CCN2CC(C(=O)NCc3ccc(F)cc3)CC2=O)cc1OC (stereo not drawn) | 2.45% |
| COC(=O)c1ccc2c(=O)n(CCN3CCOCC3)c(SCC(=O)NCc3ccccc3)nc2c1 | -46.1% |
| COc1ccc(C(=O)Nc2ccccc2C(=O)NC(C)C)cc1OC | -6.82% |
| CC1CCCN(CCOCCOc2ccc(Br)cc2Cl)C1.O=C(O)C(=O)O (stereo not drawn) | -71% |
| COc1cccc(NC(=O)Nc2cc(C(=O)O)ccc2N2CC3CC(C2)c2cccc(=O)n2C3)c1 (stereo not drawn) | 8.25% |
| CC(O)CNc1nc2c(c(=O)n(C)c(=O)n2C)n1C/C=C/c1ccccc1 (stereo not drawn) | -13.7% |
| CC(NC(=O)c1ccccc1)c1nc2ccccc2n1Cc1ccccc1F (stereo not drawn) | 0.996% |
| C[C@]12CC[C@@H]3c4ccc(O)c(O)c4CC[C@H]3[C@@H]1CC[C@@H]2O | 15.4% |
| CC1CN(S(=O)(=O)c2ccc(F)cc2)CN1C(=O)N1CCOCC1 (stereo not drawn) | 17.6% |

Source: publication PMC4336329 (PLoS ONE, 2015)
